From PubChem BioAssay AID2685 (National Center for Advancing Translational Sciences (NCATS), 2010) come the findings set out here.

Hit rate of the full screen: of about 320,000 compounds, about 2,100 (0.66%) were called active. Not shown: some 53% with an inconclusive outcome. The call rests on the fitted dose curve; in most records, active means well fitted inhibition curve with a large enough effect in the signal ratio, with a control signal flat (not every such curve was filed as active); inconclusive means small, poorly fitted or top-dose-only effect, or effect the other way, or a change in a side signal; inactive means flat fitted curve, though single readings scatter; the % refers to the signal ratio. The entries come from a sample that favours actives as a whole.
Potency means the concentration at half of the fitted maximal effect.

A short description of the assay: qHTS Assay for Lipid Storage Modulators in Drosophila S3 Cells.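 On cell number change: cells counted by Cell Tracker Red CMTPX staining in the red channel.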 The following applies: BODIPY lipid droplet fluorescence, 18-24 h, cells fed with added oleic acid; cell number change: measured here: cell count max response; series mostly up to 46.1 µM. The method, boiled down: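 Drosophila S3 cells got compounds at several concentrations plus oleic acid (400 uM solution). Laser-scanning cytometry with 488 nm excitation read lipid droplets at 500-530 nm and cells at 575-640 nm. Percent activity was relative to 20 uM Triacsin C.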
On the technique in general: qHTS replaces the single test concentration by a dilution series.
Turning to `CCOc1ccc(CCNC(=O)c2nnn(CC(=O)Nc3c(C)cc(C)cc3C)c2N)cc1OCC`, the Potency result was “inactive” and the cell number change is 23.4%. The corresponding values for `CCC(Sc1nc2ccccc2c(=O)[nH]1)C(=O)O` (stereo unspecified) are “inactive” and -2.97%.

In the case of `O=S(=O)(Nc1ccc(Cl)cn1)c1ccccc1`, the Potency entry is “inactive” and the cell number change was found to be 14.4%. `O=[N+]([O-])c1ccc(N2CCN(S(=O)(=O)Cc3ccccc3)CC2)cc1N1CCOCC1`: the Potency entry was “inactive”. On to `Cc1cc(C)cc(C(=O)Nc2ccc(NC(=O)c3cccs3)cc2)c1`, for which the Potency entry is “inactive” and the cell number change stood at 17.7%. As to `COc1ccc(-c2csc3nc(C(C)(C)C)oc(=O)c23)cc1OC`, the Potency result was “inactive” and the cell number change came to 0.241%. Turning to `COc1cc(/C=C/C(=O)OCC(=O)N2CC3(C)CC2CC(C)(C)C3)ccc1O` (stereo unspecified), the Potency is 0.651 µM (active) and the cell number change was 18.4%. The corresponding values for `Cn1ccnc1SCC(=O)c1ccc(Cl)cc1` are “inactive” and 1.94%. Regarding `Cc1ccc(NS(=O)(=O)c2ccc3c(c2)oc(=O)n3C)cc1C`, the Potency result is “inactive” and the cell number change is 5.19%. The corresponding values for `CCCOc1ccc(/C=C2\SC(N)=NC2=O)cc1OC` are “inactive” and 8.06%.

`O=S(=O)(Nc1ccc(Cc2ccncc2)cc1)c1ccc(Cl)cc1`: the Potency result was “inactive” and the cell number change was 4.35%. Turning to `Cc1ccc(C2=NOC(=O)/C2=C\C=C\c2ccccc2)cc1`, the Potency is 4.61 µM (active) and the cell number change was found to be -25.2%.

As to `CC(C)(C)NC(=O)C1CC(=O)N(CCc2ccc(F)cc2)C1` (stereo unspecified), the Potency entry is “inactive” and the cell number change is 23%. Take `CCN(Cc1ccccc1)C(c1ccncc1)c1nnnn1C(C)(C)C` (stereo unspecified): the Potency result was “inactive” and the cell number change was 1.49%. As for `CCN1CCN(Cc2ccc(NC(=O)c3ccc(C)c(NC(=O)c4ccnnc4)c3)cc2C(F)(F)F)CC1`, the Potency result is “inactive”. Regarding `CN1C(C(=O)NCc2ccco2)CC2Cn3c(nc4cc5ccccc5cc43)C21` (stereo unspecified), the Potency result is “inactive” and the cell number change stood at 2.89%.

On to `CCCSc1nc(C)cc(=O)[nH]1`, for which the Potency entry is “inactive” and the cell number change was 7.07%. Consider `O=C1c2cccc3c(N4CCCCC4)ccc(c23)C(=O)N1c1ccccn1`, for which the Potency entry was “inactive” and the cell number change is 12.6%.

Turning to `COc1cc(/C=C/C(=O)O)cc(S(=O)(=O)NCCO)c1OC`, the Potency entry is “inactive” and the cell number change was -11.7%. As to `O=C(Cn1c(C(F)(F)F)nc2ccccc21)N=Nc1c(O)[nH]c2ccc(Br)cc12`, the Potency result was “inactive”.

As for `O=C(Nc1ccc(Cl)cc1)C1CCC(=O)N1Cc1ccccc1Cl` (stereo unspecified), the Potency result was “inactive” and the cell number change came out at -16.5%. The corresponding values for `Cc1nc2c(sc(=S)n2Cc2ccco2)c(=O)n1CC(=O)Nc1ccc(F)cc1` are 16.4 µM (active) and 20.2%.

On to `O=C(NCC1CCCO1)c1ccc(NC(=O)c2ccc([N+](=O)[O-])cc2)cc1` (stereo unspecified), for which the Potency entry was “inactive” and the cell number change stood at 13.2%. As for `CCn1nc(NS(=O)(=O)c2ccc([N+](=O)[O-])cc2)c2cc3cccc(C)c3nc21`, the Potency is 1.46 µM (active) and the cell number change was -19.5%. Take `Cc1cccc([C@@H]2[C@@H]3C(=O)N(Cc4ccccc4)C(=O)[C@@H]3[C@]3(Cc4ccccc4)C(=O)N(c4ccc(C(F)(F)F)cc4)C(=O)N23)c1`: the Potency entry is “inactive” and the cell number change is 5.02%. For `CCCCCCC(=O)NN1CCN(C)CC1`, the Potency is 25.9 µM (active) and the cell number change is -18.7%. As for `CC(C)(C)C1C/C(=C/c2ccco2)C(=O)/C(=C/c2ccco2)C1` (stereo unspecified), the Potency is 10.3 µM (active) and the cell number change is -6.47%. Consider `O=C(C1CC1)N1CCN(c2ccc(O)cc2)CC1`, for which the Potency entry was “inactive” and the cell number change is 22.2%. With `CCN(CC(=O)Nc1ccccc1OC)C(=O)C1CCCC1`, the Potency result was “inactive” and the cell number change is -11%. In the case of `Cc1onc(-c2ccccc2Cl)c1C(=O)NCCCc1ccccc1`, the Potency entry is “inactive” and the cell number change is -24%. On to `Cc1cc(C)c(C)c(OCCN2CCOCC2)c1`, for which the Potency entry was “inactive” and the cell number change was -23.8%. The corresponding values for `Cc1cc(C)cc(-n2ccn(CC(=O)NCCc3ccccc3)c(=O)c2=O)c1` are “inactive” and -3.95%. Regarding `COc1cc(NC(=O)c2ccccc2NS(=O)(=O)c2ccc(Cl)s2)cc(OC)c1`, the Potency was 16.4 µM (active) and the cell number change is -19.8%. The corresponding values for `COc1ccccc1NS(=O)(=O)c1ccc2[nH]c(=O)[nH]c2c1` are “inactive” and -22.3%. As to `CC(=O)c1ccc(NC(=O)CCCN2C(=O)C(c3ccccc3)Oc3cccnc32)cc1` (stereo unspecified), the Potency entry is “inactive” and the cell number change was -3.13%.

Take `Cc1cc(C)c(NC(=O)c2cc(C(=O)O)ccc2C(=O)O)c([N+](=O)[O-])c1`: the Potency result is “inactive” and the cell number change came to 2.4%.

Regarding `CCN1CCCC1CNCc1ccc(Cl)cc1Cl` (stereo unspecified), the Potency was 7.31 µM (active) and the cell number change was -167%. The corresponding values for `O=[N+]([O-])c1cccc(S(=O)(=O)N2CCCCC2)c1` are “inactive” and 2.7%. The corresponding values for `CNC(=O)C1CCC(=O)N1Cc1ccccc1Cl` (stereo unspecified) are 29.1 µM (active) and -10.4%. On to `N/C(=N\S(=O)(=O)c1cccs1)c1ccccc1`, for which the Potency entry is “inactive” and the cell number change is 3.91%.

Take `CCCn1c(NC(=O)c2ccco2)nc2ccccc21`: the Potency entry is “inactive” and the cell number change was -15.8%. The corresponding values for `CCOCCc1nnc(NC(=O)CCS(=O)(=O)c2ccccc2)s1` are “inactive” and -12%. The corresponding values for `Cc1ccc(S(=O)(=O)NNC(=O)C2CCCCC2)cc1` are 0.651 µM (active) and 6.31%. Take `CC1=C(C)CC(C(=O)NCC(=O)c2ccccc2)C(C(=O)O)C1` (stereo unspecified): the Potency entry is “inactive”. Regarding `CCC(C)c1ccc(S(=O)(=O)Nc2cccnc2)cc1` (stereo unspecified), the Potency entry is “inactive” and the cell number change is -23.6%. The corresponding values for `CC1(C(=O)NCc2ccccc2)Oc2ccccc2NC1=O` (stereo unspecified) are 23.1 µM (active) and -4.11%.

On to `CCOCCCn1c(SCc2nc3ccccc3s2)nc2ccccc2c1=O`, for which the Potency is 3.66 µM (active) and the cell number change is -21.8%. For the molecule `CCNS(=O)(=O)c1ccc(C(=O)OCc2cc(=O)oc3cc(OC)ccc23)cc1`, the Potency entry was “inactive” and the cell number change turned out to be 12.6%. The corresponding values for `Cc1ccc(S(=O)(=O)Nc2cccc(-c3ccc4nnc(C)n4n3)c2)s1` are “inactive” and 7.02%. The corresponding values for `CN(C)S(=O)(=O)c1ccc(C(=O)NCCOc2ccccc2)cc1` are “inactive” and -3.57%. The corresponding values for `CN(C)S(=O)(=O)N1CCN(S(=O)(=O)N2CCOCC2)CC1` are “inactive” and 6.09%. Consider `CCOC(=O)CSc1ncnc2c1cnn2-c1ccccc1`, for which the Potency entry is “inactive” and the cell number change worked out at -3.98%. Turning to `Cc1cc(NS(=O)(=O)c2c(C)[nH]c(=O)[nH]c2=O)ccc1Br`, the Potency entry was “inactive”.

With `Cc1nc2c(n1O)CCC/C2=N\O`, the Potency result is “inactive” and the cell number change was found to be -1.11%.

On to `CCOC(=O)N1CCN(CC(O)COc2ccccc2[N+](=O)[O-])CC1` (stereo unspecified), for which the Potency result was “inactive” and the cell number change is 10.6%. Take `COc1ccccc1OCC(=O)Nc1ccccc1C(=O)N1CCCCC1`: the Potency result is “inactive”.

`C=CCNc1nc(C(=O)OCC(=O)c2ccccc2)cs1`: the Potency entry was “inactive” and the cell number change was determined as 16.2%. The corresponding values for `COc1ccccc1-c1nn(-c2ccccc2)cc1C(=O)N1CCc2ccccc2C1` are 2.06 µM (active) and -17.2%.

Turning to `Cn1c2ccc(Br)cc2c2nnc(SCC(=O)O)nc21`, the Potency result is “inactive”.

For the molecule `CCOC(=O)C1=C(C)OC(N)=C(C#N)C1c1cccc(C)c1` (stereo unspecified), the Potency result is “inactive” and the cell number change was 26.4%.

As to `COc1ccc(N2CCN(C(=O)Cn3c(=O)c4cccn4c4cccnc43)CC2)cc1`, the Potency result was “inactive” and the cell number change was 25.5%.

For the molecule `CCCn1c(SCC(=O)Nc2ccc(NC(C)=O)cc2)nc2c1c(=O)n(C)c(=O)n2C`, the Potency entry was “inactive” and the cell number change came out at 7.69%. In the case of `O=C(CC1C(=O)NCCN1Cc1cccc(C(F)(F)F)c1)NC1CCCCCC1` (stereo unspecified), the Potency is 5.17 µM (active) and the cell number change was determined as 13.5%. In the case of `CC(=O)C(Sc1nnnn1-c1ccc(O)cc1)c1ccccc1` (stereo unspecified), the Potency entry is “inactive” and the cell number change was 5.67%. The corresponding values for `CS(=O)(=O)c1cccc(C(=O)Nc2cccc(-c3nc4ccccc4[nH]3)c2)c1` are 7.31 µM (active) and -15%.

In the case of `Cc1ccc(S(=O)(=O)Nc2c(O)c3ccccc3oc2=O)cc1C`, the Potency entry was “inactive” and the cell number change is 6.35%. In the case of `C1=CC2CC1CC2CN1CCN(Cc2ccccc2)CC1` (stereo unspecified), the Potency result was “inactive”.

Turning to `O=C(NCCS(=O)(=O)N1CCN(c2ccccc2)CC1)C1CC(=O)N(c2ccc(F)cc2)C1` (stereo unspecified), the Potency result is “inactive” and the cell number change was -3.13%. On to `CCOc1ccc(NC(=O)c2ccco2)cc1S(=O)(=O)N1CCCC1`, for which the Potency result is “inactive” and the cell number change was 3.85%. The corresponding values for `COc1ccc(N2CCN(c3nc(Cl)nc(N4CCOCC4)n3)CC2)cc1` are “inactive” and -11.2%.

On to `Cc1ccc(OCC(=O)Nc2ccccc2C(=O)N2CCCCC2)cc1`, for which the Potency result was “inactive” and the cell number change was 24.3%. Turning to `N#CN=C1CCCCCN1CC(N)=O`, the Potency is 0.731 µM (active) and the cell number change was -10.9%.
